In PubChem BioAssay (EPA / NIEHS):
The source made the active and inactive calls. Rule for the calls: active = hit-call score of the fitted dose curve at least 0.9, where 1 is the maximum; inactive = score below 0.9.

What was measured:
[1] = read-out: urokinase plasminogen activator (uPA), PLAU (gene 5328); assay: BSK_KF3CT_uPA: BioMAP Diversity Plus: KF3CT Assay for urokinase plasminogen activator (uPA) Biomarker Activity (AID 2283075); settings: primary human keratinocytes with fibroblasts; actives raise or lower the signal
Method in brief: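 Skin co-culture (keratinocytes + foreskin fibroblasts), human primary; 24 h post-dose; uPA by ELISA; gain/loss fit vs DMSO baseline.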

CD40, CD40 (gene 958) = assay: BSK_LPS_CD40: BioMAP Diversity Plus: LPS Assay for CD40 Biomarker Activity (AID 2283076); settings: primary human HUVEC with PBMC; actives raise or lower the signal
Method in brief: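 Primary human umbilical vein endothelial cells co-cultured with peripheral blood mononuclear cells, LPS-stimulated, were dosed with chemical and read 24 h later. CD40 levels were measured by ELISA and fitted bidirectionally against DMSO as negative control and baseline.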

[2] = read-out: E-selectin (Homo sapiens) (UniProt P16581); assay: BSK_LPS_Eselectin: BioMAP Diversity Plus: LPS Assay for Eselectin Biomarker Activity (AID 2283077); settings: primary human HUVEC with PBMC; actives raise or lower the signal
Method in brief: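 Human umbilical vein endothelial cells co-cultured with peripheral blood mononuclear cells under LPS stimulation; E-selectin measured by ELISA 24 h after chemical dosing. Activity fitted bidirectionally against DMSO as negative control and baseline.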

[3] = read-out: Interleukin-8 (IL8), CXCL8 (gene 3576); assay: BSK_LPS_IL8: BioMAP Diversity Plus: LPS Assay for Interleukin-8 (IL8) Biomarker Activity (AID 2283078); settings: primary human HUVEC with PBMC; actives raise or lower the signal
Method in brief: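 Human umbilical vein endothelial cells co-cultured with PBMC were stimulated with LPS; IL-8 levels were measured by ELISA 24 h after chemical dosing. Activity was fitted bidirectionally against DMSO as negative control and baseline.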

[4] = BSK_LPS_SRB: Viability Assessment in the BioMAP Diversity Plus: LPS Assay (AID 2283079); settings: primary human HUVEC with PBMC;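 note: total protein by sulforhodamine B absorbance as a cytotoxicity measure; measured one day after compound addition; fitted in both directions against DMSO so loss or gain of signal counts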
Method in brief: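 Human umbilical vein endothelial cells co-cultured with PBMC (LPS system) were dosed for 24 h. Total protein was stained with 0.1% sulforhodamine B after 10% TCA fixation, read at 560 nm, and fitted bidirectionally against DMSO baseline.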

[5] = read-out: Interleukin-1 alpha (IL1a), IL1A (gene 3552); assay: BSK_LPS_IL1a: BioMAP Diversity Plus: LPS Assay for Interleukin-1 alpha (IL1a) Biomarker Activity (AID 2283080); settings: primary human HUVEC with PBMC; actives raise or lower the signal
Method in brief: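 Human umbilical vein endothelial cells co-cultured with peripheral blood mononuclear cells were LPS-stimulated and exposed to test chemicals for 24 h. IL-1 alpha was quantified by ELISA, with bidirectional curve fitting against DMSO as the negative control and baseline.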

[6] = read-out: Monocyte Chemoattractant Protein-1 (MCP1), CCL2 (gene 6347); assay: BSK_LPS_MCP1: BioMAP Diversity Plus: LPS Assay for Monocyte Chemoattractant Protein-1 (MCP1) Biomarker Activity (AID 2283081); settings: primary human HUVEC with PBMC; actives raise or lower the signal;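 for AC50: co-culture stimulated with LPS; secreted MCP-1 protein quantified by ELISA in culture supernatant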
Method in brief: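 HUVEC plus PBMC co-culture (human primary cells, LPS system) exposed to test chemical for 24 h; MCP-1 measured by ELISA. Bidirectional curve fitting against DMSO baseline; parallel SRB total-protein staining flags overt cytotoxicity.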

[7] = BSK_LPS_PGE2: BioMAP Diversity Plus: LPS Assay for Prostaglandin E2 (PGE2) Biomarker Activity (AID 2283082); settings: primary human HUVEC with PBMC; actives raise or lower the signal;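 for AC50: secreted prostaglandin E2 measured by ELISA in LPS-stimulated co-culture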
Method in brief: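 PGE2 release measured by ELISA in an LPS-activated co-culture of human umbilical vein endothelial cells and peripheral blood mononuclear cells, read at 24 h post-dosing. DMSO served as baseline for bidirectional curve fitting.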

[8] = read-out: Macrophage colony-stimulating factor (MCSF), CSF1 (gene 1435); assay: BSK_LPS_MCSF: BioMAP Diversity Plus: LPS Assay for Macrophage colony-stimulating factor (MCSF) Biomarker Activity (AID 2283083); settings: primary human HUVEC with PBMC; actives raise or lower the signal
Method in brief: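 Human umbilical vein endothelial cells co-cultured with peripheral blood mononuclear cells were exposed to compound for 24 h. M-CSF levels were measured by ELISA, and bidirectional curve fitting used DMSO as the negative control and baseline.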

[9] = read-out: Tissue Factor, F3 (gene 2152); assay: BSK_LPS_TissueFactor: BioMAP Diversity Plus: LPS Assay for Tissue Factor Biomarker Activity (AID 2283084); settings: primary human HUVEC with PBMC; actives raise or lower the signal
Method in brief: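 Human umbilical vein endothelial cells co-cultured with peripheral blood mononuclear cells were dosed and stimulated with LPS. Cell-surface CD142 was quantified by ELISA at 24 h. Activity was fitted bidirectionally against DMSO baseline.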

Measured: AC50

Sequence of E-selectin (Homo sapiens) (P16581 whole entry, looked up): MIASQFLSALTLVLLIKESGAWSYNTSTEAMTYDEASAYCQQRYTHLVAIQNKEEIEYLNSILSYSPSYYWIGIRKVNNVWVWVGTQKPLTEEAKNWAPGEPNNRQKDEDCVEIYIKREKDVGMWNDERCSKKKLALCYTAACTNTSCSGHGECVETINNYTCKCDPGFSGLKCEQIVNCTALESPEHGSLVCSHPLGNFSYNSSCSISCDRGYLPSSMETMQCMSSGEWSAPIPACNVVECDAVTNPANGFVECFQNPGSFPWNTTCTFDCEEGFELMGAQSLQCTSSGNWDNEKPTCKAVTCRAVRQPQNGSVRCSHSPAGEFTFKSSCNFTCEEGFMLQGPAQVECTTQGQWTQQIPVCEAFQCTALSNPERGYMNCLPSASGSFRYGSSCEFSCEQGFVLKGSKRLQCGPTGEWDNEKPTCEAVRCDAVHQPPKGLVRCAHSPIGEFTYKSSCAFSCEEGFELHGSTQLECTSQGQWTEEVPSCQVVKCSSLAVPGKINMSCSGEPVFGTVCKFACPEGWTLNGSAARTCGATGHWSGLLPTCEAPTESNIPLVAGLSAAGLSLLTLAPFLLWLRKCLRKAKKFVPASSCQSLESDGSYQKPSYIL

On1ccccc1=S
inactive: [3] | [6] | [8] | [9]
active: [1] 11 µM | CD40, CD40 (gene 958) 19.8 µM | [2] 31.2 µM | [4] 26.2 µM | [5] 19.8 µM | [7] 31.1 µM

O=C(O)c1cccc(N(Cc2cccnc2)c2ccc(OC(F)F)c(OC(F)F)c2)c1
active: [2] 11 µM | [3] 9.79 µM | [5] 20 µM | [6] 10.7 µM | [7] 12.2 µM | [9] 9.14 µM
inactive: [1] | CD40, CD40 (gene 958) | [4] | [8]

CC(C)CCCCCCOC(=O)c1ccc(C(=O)OCCCCCCC(C)C)c(C(=O)OCCCCCCC(C)C)c1
inactive: [1] | CD40, CD40 (gene 958) | [2] | [3] | [4] | [5] | [6] | [7] | [8] | [9]

CCOC(=O)c1ccc(C2CCC(NC[C@H](O)COc3ccc(O)c(NS(C)(=O)=O)c3)CC2)cc1 (some centres not stated)
active: [3] 30.9 µM | [4] 26.1 µM | [5] 29.9 µM | [6] 34.1 µM | [8] 18.7 µM
inactive: [1] | CD40, CD40 (gene 958) | [2] | [7] | [9]

C=CC(=C)CCC=C(C)C
inactive: [1] | CD40, CD40 (gene 958) | [2] | [3] | [4] | [5] | [6] | [7] | [8] | [9]

CC/C(=C\C(=N/O)C(N)=O)C(C)[N+](=O)[O-] (configuration not stated)
inactive: [1] | CD40, CD40 (gene 958) | [2] | [3] | [4] | [5] | [6] | [7] | [8] | [9]

COC(=O)CC(=O)OC
inactive: [1] | CD40, CD40 (gene 958) | [2] | [3] | [4] | [5] | [6] | [7] | [8] | [9]

COc1ccc(/C=C/S(=O)(=O)NC(=O)c2ccc(C)cc2Cl)cc1
inactive: [1] | CD40, CD40 (gene 958) | [2] | [3] | [4] | [5] | [6] | [7] | [8] | [9]

COCCOc1cc2cc(C(=O)NC3CCN(C(C)C)CC3)n(CC(=O)Nc3ccc(Cl)cn3)c2cn1
inactive: [1] | CD40, CD40 (gene 958) | [2] | [3] | [4] | [5] | [6] | [7] | [8] | [9]

Cn1c(=O)cc(Oc2ccc(F)cc2F)c2cnc(NCC(C)(C)O)nc21
inactive: [1] | CD40, CD40 (gene 958) | [4] | [8]
active: [2] 3.35 µM | [3] 2.9 µM | [5] 3.97 µM | [6] 3.88 µM | [7] 1.76 µM | [9] 0.58 µM

O=C(CCCCCCCCc1cccnc1)N1CCC(C=C(c2ccccc2)c2ccccc2)CC1
inactive: [7]
active: [1] 15.7 µM | CD40, CD40 (gene 958) 8.31 µM | [2] 14.4 µM | [3] 12 µM | [4] 11.7 µM | [5] 9.81 µM | [6] 10.1 µM | [8] 11.4 µM | [9] 14.6 µM

CCCCCCc1ccc(O)cc1O
inactive: [9]
active: [1] 31.6 µM | CD40, CD40 (gene 958) 27.6 µM | [2] 31.8 µM | [3] 29.6 µM | [4] 28.5 µM | [5] 26.6 µM | [6] 30.2 µM | [7] 1.38 µM

Nc1ccc(Nc2ccccc2)cc1
inactive: [1] | [4] | [9]
active: CD40, CD40 (gene 958) 3.97 µM | [2] 12.9 µM | [3] 11.2 µM | [7] 1.44 µM | [8] 8.31 µM

CCCCCCCCCCCCCCCO
inactive: [1] | [2] | [7] | [9]
active: CD40, CD40 (gene 958) 33.6 µM | [3] 31.1 µM | [4] 31.7 µM | [5] 31.9 µM | [8] 31 µM

C1=CCCC=CCCC=CCC1
inactive: [1] | CD40, CD40 (gene 958) | [2] | [4] | [5] | [6] | [7] | [8] | [9]

O=C(NS(=O)(=O)/C=C/c1ccccc1)c1ccc(F)cc1Cl
inactive: [1] | CD40, CD40 (gene 958) | [2] | [3] | [4] | [5] | [7] | [8] | [9]

CN(C)c1ccc(Cc2ccc(N(C)C)cc2)cc1
active: [3] 20 µM | [7] 5.6 µM
inactive: [1] | CD40, CD40 (gene 958) | [2] | [4] | [5] | [8] | [9]

CC(C)(O)c1coc(S(=O)(=O)NC(=O)Nc2c3c(cc4c2CCC4)CCC3)c1
inactive: [1] | CD40, CD40 (gene 958) | [2] | [4] | [5] | [6] | [7] | [8] | [9]
